Experimental data: PubChem BioAssay (EPA / NIEHS)
Activity calls are given as the source filed them. How the source made its calls: active means hit-call score of the fitted dose curve at least 0.9, where 1 is the maximum; inactive means score below 0.9.

Legend:
Details in all cases: mRNA level, 48 h; actives raise or lower the signal
[1] = read-out: Forkhead box O3 (FOXO3), FOXO3 (gene 2309); test: LTEA_HepaRG_FOXO3: Life Technologies and Expression Analysis (LTEA) Assay for Forkhead box O3 (FOXO3) using HepaRG (AID 2283459)
Procedure, shortened: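 Differentiated human HepaRG cells, 48 h post-plating, exposed in duplicate for 48 h in serum-free induction medium; 8-point half-log series from 100 uM in 0.5% DMSO. FOXO3 mRNA by TaqMan qRT-PCR, normalized to ACTB/GAPDH/POLR2A; bidirectional fit versus DMSO.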

[2] = read-out: ABC Transporter (ABCB1), ABCB1 (gene 5243); test: LTEA_HepaRG_ABCB1: Life Technologies and Expression Analysis (LTEA) Assay for ABC Transporter (ABCB1) using HepaRG (AID 2283460)
Procedure, shortened: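 HepaRG cells exposed in duplicate for 48 h in serum-free induction medium to eight half-log concentrations up to 100 uM in 0.5% DMSO. ABCB1 mRNA quantified by qRT-PCR, normalised to ACTB, GAPDH and POLR2A; fitted bidirectionally versus DMSO.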

[3] = read-out: growth arrest and DNA damage 45 (GADD45B), GADD45B (gene 4616); test: LTEA_HepaRG_GADD45B: Life Technologies and Expression Analysis (LTEA) Assay for growth arrest and DNA damage 45 (GADD45B) using HepaRG (AID 2283461)
Procedure, shortened: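 qRT-PCR read-out (Fluidigm TaqMan, housekeeping-normalized) of mRNA change in human HepaRG cells after 48 h chemical exposure; 8-point curve, top 100 uM, half-log steps, 0.5% DMSO vehicle; gain or loss fitted relative to DMSO baseline.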

[4] = read-out: ABC Transporter (ABCC3), ABCC3 (gene 8714); test: LTEA_HepaRG_ABCC3: Life Technologies and Expression Analysis (LTEA) Assay for ABC Transporter (ABCC3) using HepaRG (AID 2283462)
Procedure, shortened: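 qRT-PCR read-out of ABCC3 transcript, normalized to three housekeeping genes (ACTB, GAPDH, POLR2A), after 48 h chemical exposure of human HepaRG cells. Eight half-log concentrations, highest 100 uM, in 0.5% DMSO; gain or loss fitted relative to DMSO baseline.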

[5] = read-out: ABC Transporter (ABCB11), ABCB11 (gene 8647); test: LTEA_HepaRG_ABCB11: Life Technologies and Expression Analysis (LTEA) Assay for ABC Transporter (ABCB11) using HepaRG (AID 2283463)
Procedure, shortened: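 Differentiated human HepaRG cells in serum-free induction medium, dosed in duplicate for 48 h. Eight-point half-log series from 100 uM in 0.5% DMSO; ABCB11 mRNA by qRT-PCR, normalized to ACTB, GAPDH, POLR2A, fitted bidirectionally versus DMSO.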

[6] = read-out: ABC Transporter (ABCC2), ABCC2 (gene 1244); test: LTEA_HepaRG_ABCC2: Life Technologies and Expression Analysis (LTEA) Assay for ABC Transporter (ABCC2) using HepaRG (AID 2283464)
Procedure, shortened: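 qRT-PCR (TaqMan, Fluidigm array) read-out of ABCC2 mRNA, normalized to three housekeeping genes. Differentiated HepaRG cells were treated 48 h in serum-free induction medium with 8-point half-log series from 100 uM in 0.5% DMSO; curves fitted bidirectionally relative to DMSO.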

[7] = read-out: ATP-citrate lyase (ACLY), ACLY (gene 47); test: LTEA_HepaRG_ACLY: Life Technologies and Expression Analysis (LTEA) Assay for ATP-citrate lyase (ACLY) using HepaRG (AID 2283466)
Procedure, shortened: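 Differentiated HepaRG cells exposed 48 h in serum-free induction medium to eight half-log concentrations up to 100 uM in 0.5% DMSO, duplicates. Transcript measured by Fluidigm TaqMan qRT-PCR, normalized to ACTB, GAPDH, POLR2A; bidirectional fit versus DMSO.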

[8] = read-out: Peroxisomal acyl-coenzyme A oxidase 1 (ACOX1) gene, ACOX1 (gene 51); test: LTEA_HepaRG_ACOX1: Life Technologies and Expression Analysis (LTEA) Assay for Peroxisomal acyl-coenzyme A oxidase 1 (ACOX1) gene using HepaRG (AID 2283467)
Procedure, shortened: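 HepaRG cells, plated 48 h then switched to serum-free induction medium, were exposed in duplicate for 48 h to 8-point half-log concentrations up to 100 uM in 0.5% DMSO. ACOX1 mRNA was measured by qRT-PCR, normalized to ACTB/GAPDH/POLR2A, and fitted bidirectionally versus DMSO.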

[9] = read-out: Alkaline Phosphatase, Placental (ALPP) gene, ALPP (gene 250); test: LTEA_HepaRG_ALPP: Life Technologies and Expression Analysis (LTEA) Assay for Alkaline Phosphatase, Placental (ALPP) gene using HepaRG (AID 2283468)
Procedure, shortened: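 qRT-PCR readout of ALPP mRNA (Fluidigm TaqMan), normalized to ACTB/GAPDH/POLR2A, after 48 h chemical exposure of HepaRG cells; 8-point half-log series, top 100 uM, 0.5% DMSO vehicle. Bidirectional curve fit versus DMSO baseline.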

[10] = read-out: Bcl-2 (BAD) gene, BAD (gene 572); test: LTEA_HepaRG_BAD: Life Technologies and Expression Analysis (LTEA) Assay for Bcl-2 (BAD) gene using HepaRG (AID 2283469)
Procedure, shortened: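 Differentiated HepaRG cells were exposed in duplicate in 0.5% DMSO for 48 h to eight-point half-log concentrations up to 100 uM. BAD mRNA was measured by Fluidigm TaqMan qRT-PCR, normalized to ACTB, GAPDH and POLR2A, and fitted bidirectionally against DMSO.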

[11] = read-out: Bcl-2 (BAX) gene, BAX (gene 581); test: LTEA_HepaRG_BAX: Life Technologies and Expression Analysis (LTEA) Assay for Bcl-2 (BAX) gene using HepaRG (AID 2283470)
Procedure, shortened: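 Concentration-response endpoint fitted in both directions relative to 0.5% DMSO vehicle. Human HepaRG cultures receive test chemicals for 48 h at up to 100 uM; BAX mRNA is quantified by qRT-PCR against housekeeping genes.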

[12] = read-out: adenosine kinase (ADK) gene, ADK (gene 132); test: LTEA_HepaRG_ADK: Life Technologies and Expression Analysis (LTEA) Assay for adenosine kinase (ADK) gene using HepaRG (AID 2283471)
Procedure, shortened: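 Following 48 h exposure of HepaRG cells in 0.5% DMSO (top concentration 100 uM, duplicate wells), ADK mRNA induction or suppression was measured by qRT-PCR, normalised to ACTB/GAPDH/POLR2A, and fitted bidirectionally relative to vehicle.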

[13] = read-out: Alpha-fetoprotein (AFP) gene, AFP (gene 174); test: LTEA_HepaRG_AFP: Life Technologies and Expression Analysis (LTEA) Assay for Alpha-fetoprotein (AFP) gene using HepaRG (AID 2283472)
Procedure, shortened: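 After a 48 h plating period, cells are moved to serum-free induction medium and dosed in duplicate (100 uM maximum, half-log dilutions, 0.5% DMSO) for another 48 h. Total RNA goes to TaqMan qRT-PCR; AFP signal is housekeeping-normalized.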

BCL2L11 (gene 10018) = test: LTEA_HepaRG_BCL2L11: Life Technologies and Expression Analysis (LTEA) Assay for Bcl-2 (BCL2L11) gene using HepaRG (AID 2283473)
Procedure, shortened: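 HepaRG, 48 h exposure, 8-pt half-log series from 100 uM in 0.5% DMSO, duplicates; qRT-PCR (Fluidigm TaqMan) for BCL2L11, housekeeping-normalized; bidirectional curve fit relative to DMSO baseline.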

[14] = read-out: Apolipoprotein A-V (APOA5) gene, APOA5 (gene 116519); test: LTEA_HepaRG_APOA5: Life Technologies and Expression Analysis (LTEA) Assay for Apolipoprotein A-V (APOA5) gene using HepaRG (AID 2283474)
Procedure, shortened: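 HepaRG, 48 h chemical exposure in serum-free induction medium, 8-pt half-log series (top 100 uM), 0.5% DMSO vehicle, duplicates. Readout: APOA5 mRNA by qRT-PCR, housekeeping-normalized; bidirectional fit vs DMSO baseline.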

[15] = read-out: Apoptosis regulator Bcl-2 (Homo sapiens) (UniProt P10415); test: LTEA_HepaRG_BCL2: Life Technologies and Expression Analysis (LTEA) Assay for Bcl-2 gene using HepaRG (AID 2283475)
Procedure, shortened: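 Expression change of BCL2 mRNA in HepaRG after 48 h dosing, quantified by TaqMan qRT-PCR against three endogenous controls. Concentration-response used eight points up to 100 uM, vehicle 0.5% DMSO.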

[16] = read-out: Bcl-2 (BID) gene, BID (gene 637); test: LTEA_HepaRG_BID: Life Technologies and Expression Analysis (LTEA) Assay for Bcl-2 (BID) gene using HepaRG (AID 2283476)
Procedure, shortened: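 Gain or loss of BID expression is fitted relative to 0.5% DMSO vehicle. Human HepaRG liver cells received a 48 h chemical exposure over an eight-point concentration range.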

[17] = read-out: Cytochrome P450 (CYP24A1), CYP24A1 (gene 1591); test: LTEA_HepaRG_CYP24A1: Life Technologies and Expression Analysis (LTEA) Assay for Cytochrome P450 (CYP24A1) using HepaRG (AID 2283478)
Procedure, shortened: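 qRT-PCR read-out: CYP24A1 transcript levels normalized to three housekeeping genes, bidirectional curve fits against 0.5% DMSO baseline. Human HepaRG cells treated 48 h with chemicals at eight concentrations from 100 uM in half-log steps.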

Caspase-3 (Homo sapiens) = Caspase-3 (Homo sapiens) (UniProt P42574); test: LTEA_HepaRG_CASP3: Life Technologies and Expression Analysis (LTEA) Assay for cysteine-aspartic acid protease (CASP3) using HepaRG (AID 2283477)
Procedure, shortened: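 HepaRG, 48 h exposure, 8 conc. (top 100 uM, half-log steps, duplicate), 0.5% DMSO vehicle; qRT-PCR of CASP3 transcript, housekeeping-normalised (ACTB/GAPDH/POLR2A); bidirectional curve fit vs DMSO baseline.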

Measured: AC50

Chain of Apoptosis regulator Bcl-2 (Homo sapiens) (P10415 whole entry, looked up): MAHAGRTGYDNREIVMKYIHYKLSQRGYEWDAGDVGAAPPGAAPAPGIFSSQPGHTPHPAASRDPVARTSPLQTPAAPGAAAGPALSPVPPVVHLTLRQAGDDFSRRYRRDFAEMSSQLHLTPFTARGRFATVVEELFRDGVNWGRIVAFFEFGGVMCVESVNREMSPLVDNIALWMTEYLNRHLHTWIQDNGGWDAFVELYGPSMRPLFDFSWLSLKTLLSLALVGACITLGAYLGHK
Chain of Caspase-3 (Homo sapiens) (P42574 whole entry, looked up): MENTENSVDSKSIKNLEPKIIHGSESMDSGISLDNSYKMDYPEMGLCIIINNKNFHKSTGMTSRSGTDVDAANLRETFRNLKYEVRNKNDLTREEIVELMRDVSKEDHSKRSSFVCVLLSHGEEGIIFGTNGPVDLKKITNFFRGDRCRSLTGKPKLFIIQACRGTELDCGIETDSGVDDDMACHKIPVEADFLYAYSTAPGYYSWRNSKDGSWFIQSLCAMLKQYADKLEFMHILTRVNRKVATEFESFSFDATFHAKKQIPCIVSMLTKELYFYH

CCCN(C1CCN(C(=O)C2CCNCC2)CC1)[C@@H]1CCc2ccc(OC)cc2C1
active: [1] 27.6 µM | [2] 15.2 µM | [4] 42.9 µM | [5] 70 µM | [6] 76 µM | [8] 33.1 µM | [9] 50 µM | [13] 76.2 µM | [14] 77.4 µM
not listed: Caspase-3 (Homo sapiens)
inactive: all other assays above

O=c1[nH]c2ccc(S(=O)CCN3CCC(Cc4ccc(F)cc4)CC3)cc2o1 (stereo not given)
active: [6] 50 µM | [9] 64.7 µM | [13] 61.1 µM
not listed: [14]
inactive: all other assays above

O=P(OC(CCl)CCl)(OC(CCl)CCl)OC(CCl)CCl
active: [2] 78.8 µM | [5] 66.6 µM | [7] 75.9 µM | [9] 0.259 µM | [11] 84.5 µM | [12] 0.272 µM | [13] 15.8 µM | BCL2L11 (gene 10018) 83.8 µM | [14] 50 µM | [15] 88.3 µM | [16] 0.232 µM
inactive: [1] | [3] | [4] | [6] | [8] | [10] | [17]

CNS(=O)(=O)c1cc(C(=O)N2CCC(CCN3C4CCC3CC(n3c(C)nc5ccccc53)C4)(c3cccc(F)c3)CC2)c(Cl)cc1F (stereo not given)
active: [4] 12.5 µM | [5] 24.5 µM | [7] 30.9 µM | [8] 13.3 µM | [9] 14.5 µM | [13] 24.6 µM | [14] 30.5 µM | [15] 27.4 µM
inactive: all other assays above

O=C1CCCCCN1
not listed: Caspase-3 (Homo sapiens)
inactive: all other assays above

CCCCC(CC)COC(=O)CCCCCCCCC(=O)OCC(CC)CCCC (stereo not given)
inactive: all assays above

CC(C)=CCCC(C)CCO (stereo not given)
not listed: Caspase-3 (Homo sapiens)
inactive: all other assays above

O=C(O)c1cccc(Oc2ccccc2)c1
not listed: Caspase-3 (Homo sapiens)
inactive: all other assays above

CCOCCOCCOCCO
inactive: all assays above
